High-throughput results deposited in PubChem by National Center for Advancing Translational Sciences (NCATS).
GALK inhibitor: GALK (human) enzyme inhibition; P51570; recombinant GALK, Kinase-Glo ATP luminescence, 1 h; Potency, µM (top dose mostly 57.5 µM), for the others: top-dose activity, negative = inhibition, most hits filed as inhibitors; 44,000 tested, under 10 active; AID 1347072;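 also: plate controls were full GALK reaction for no effect and reaction lacking GALK for full effect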
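Luminescent ATP-depletion readout (Kinase-Glo Plus, 10 min) after 1 h RT reaction of 5 nM GALK, 35 uM ATP, 100 uM galactose, pH 8.0 HEPES buffer. Decreased kinase activity scored as inhibition.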
GALC G270D act: enhancers of human galactocerebrosidase G270D mutant activity in cells; P54803; 145M-Twi-hGALC-G270D cells (Twitcher mouse brain line with human GALC G270D), HMU-beta-Gal fluorescence, 48 h; Potency, µM (doses to about 57.5 µM), hits mostly activators; hit rate 0.1% among 45,000; AID 1159614; also: potency is read from the fitted curve at half-maximal effect; 0% is about no effect; nearly all actives have a fitted effect of over 65% in size
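Fluorescence readout: HMU-β-gal cleavage by mutant GALC (0.1 mM final, citrate/phosphate pH 5.2 with 1 mg/mL taurocholate), stopped with carbonate/bicarbonate plus Triton X-100. Cells: murine Twitcher 145M-Twi expressing human G270D GALC; qHTS for activators.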
HTT-AS act: HTT-AS promoter activation; HEK293 HTT-AS promoter firefly luciferase reporter, 24 h; response scale: percent change from vehicle, -100% = no light; Potency, µM (highest dose often 57.5 µM), for the others: at the highest dose activity change, positive = activation, hits mostly activators; hit rate 0.24% among 48,000; also: potency is read from the fitted curve at half-maximal effect; nearly all actives have a fitted effect of over 55% in size
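Firefly luciferase signal from promoter-reporter HEK293 cells was scaled between vehicle (0%) and zero RLU (-100%). Compounds were tested at final concentrations of up to 57.5 uM over 24 h at 37 degrees C. PTC124 at 50 uM final served as control inhibitor.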
PTAP-TSG101 blk: TSG101-PTAP interaction inhibition, HIV-1 budding | Fluorescence polarization, FITC-PTAP peptide/Tsg101, 20 min | 44,000 tested, under 10 active | Q99816 | AID 1347069 | Potency, µM (titrated, usually from 115 µM), most hits filed as inhibitors; also: potency is read from the fitted curve at half-maximal effect; 0% is about no effect
Target sequence (Q99816 whole entry, looked up): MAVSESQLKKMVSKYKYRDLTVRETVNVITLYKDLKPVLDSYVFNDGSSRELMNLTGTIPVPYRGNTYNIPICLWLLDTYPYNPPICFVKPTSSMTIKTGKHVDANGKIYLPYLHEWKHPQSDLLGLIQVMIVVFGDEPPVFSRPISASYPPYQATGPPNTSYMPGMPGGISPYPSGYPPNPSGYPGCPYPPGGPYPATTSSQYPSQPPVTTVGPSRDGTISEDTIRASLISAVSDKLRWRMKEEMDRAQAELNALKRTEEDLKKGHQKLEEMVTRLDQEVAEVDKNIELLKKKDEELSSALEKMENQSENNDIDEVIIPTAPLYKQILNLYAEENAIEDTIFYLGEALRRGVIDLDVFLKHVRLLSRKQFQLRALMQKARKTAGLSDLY
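Steps: Tsg101 binding domain (10 uM final) in HEPES pH 7.5/NaCl/Tween 20/EDTA/TCEP; add compound; add FITC-PTAP peptide (50 nM final); incubate 20 min r.t.; read polarization.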
HTT promoter inh: HTT promoter inhibition; Potency, µM (top dose mostly 57.5 µM), for the others: at the top dose activity change, negative = inhibition, actives largely listed as inhibitors; HEK293 HTT promoter firefly luciferase reporter, 24 h; AID 1508623; hit rate 0.93% among 48,000; also: potency is read from the fitted curve at half-maximal effect; nearly all actives have a fitted effect of over 50% in size
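HEK293 cells carrying firefly luciferase reporters were seeded at 2,500 per well in Opti-MEM and cultured for 24 h. They were then treated with compounds at up to 57.5 uM final for 24 h at 37 degrees C before Dual-Glo luminescence readout.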
B2AR arrestin ag: beta-arrestin recruitment by human beta2-adrenergic receptor ligands | Potency, µM (highest dose often 46.1 µM), hits mostly activators | HTLA Tango cells, beta-arrestin recruitment, luciferase luminescence, 18 h | AID 1347077 | 44,000 tested, under 10 active;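 also: potency is read from the fitted curve at half-maximal effect; 0% = DMSO and full agonism = EC100 isoproterenol or metaproterenol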
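Tango cells (recombinant beta2-AR, beta-arrestin, tTA-driven luciferase), 1500/well in DMEM 1% FBS, treated 18 h at 37 °C with compounds up to 46 µM; luciferin mix added, luminescence read after 15 min; %activity curves fitted and curve-classed.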
Active calls of the source: *; i = inactive; ? = inconclusive; / = no result shown; ! = repeats disagree; [ ] = remark or other dose. Most compounds without a hit are left out; they make up all but 1.4% or so of the library. Calls follow the shape of the dose curve; as a rule, active = well fitted curve in the direction sought with a large enough effect; inconclusive = small, poorly fitted or top-dose-only effect, or another doubt; inactive = no such curve, though single readings can be large; an effect the other way counts as inactive or inconclusive.

SMILES	GALK inhibitor	GALC G270D act	HTT-AS act	PTAP-TSG101 blk	HTT promoter inh	B2AR arrestin ag
Cc1ccc(NC(=O)C2CCCN2S(=O)(=O)c2cccc3nsnc23)cc1Cl (stereo unspecified)	-0.5%	i	-30.1%	i	?	i
CCCn1c2ccccc2c2cnn(CC(=O)NC(C)CC)c(=O)c21 (stereo unspecified)	1.6%	i	-23.1%	i	-15.0%	i
COc1cccc(/C=C/c2nc(C#N)c(NCCc3ccccc3)o2)c1	2.6%	i	2.3%	i	18.6%	i
Cc1ccn2c(Nc3ccc4c(c3)OCO4)c(-c3ccc(Cl)cc3)nc2c1	0.0%	i	1.5%	i	3.1%	i
O=C(CCSc1nc(-c2ccco2)cc(C(F)(F)F)n1)Nc1cccc(O)c1	1.3%	22.4µM*	-16.7%	i	-26.6%	i
O=c1cc(-c2ccc(O)cc2)oc2cc(O)cc(O)c12	/	/	18.5%	/	17.2%	/
Cn1nnnc1SCCNCc1cc(Br)ccc1OCc1ccccc1Cl	8.3%	i	-51.7%	i	28.2µM*	i
COc1cccc2cc(C(=O)Nc3ccc(CC(=O)O)cc3)c(=O)oc12	-14.8%	i	-90.3%	i	0.282µM*	i
Cc1ccc(NC(=O)CCOc2ccccc2)cc1	-2.9%	i	10µM*	i	47.7%	i
CC(=O)c1ccc(NC(=O)CCOc2ccccc2)cc1	-2.5%	i	?	i	46.5%	i
COc1cccc(NC(=O)C2CCN(c3nnc(-n4c(C)ccc4C)s3)CC2)c1	-0.7%	i	6.4%	i	-8.4%	i
COc1ccc(NS(=O)(=O)c2ccc3[nH]c4c(c3c2)CCCC4)cc1OC	1.0%	i	-47.3%	i	20µM*	i
CCN(CC)S(=O)(=O)c1ccc2c(c1)c(=O)c(C(=O)NCc1ccccc1)cn2C	7.7%	i	-15.8%	i	-9.9%	i
Cc1ccc(-n2ncc3c(N4CCCCC4)ncnc32)cc1Cl	-0.1%	i	-84.0%	i	-86.0%	i
Cc1ccc(CNC(=O)c2nc(SCc3ccccc3F)ncc2Cl)cc1	-0.7%	i	-20.2%	i	-21.1%	i
Cc1c(-c2cccc3c(CCCOc4cccc5ccccc45)c(C(=O)O)n(Cc4cccnc4)c23)c(COc2ccc(N3CCN([S+](=O)([O-])N(C)C)CC3)cc2)nn1C	/	/	-22.1%	/	?	/
COc1ccc(N2CCN(C(=O)CCc3c(C)nc4cc(-c5ccc(OC)cc5OC)nn4c3C)CC2)cc1	-0.3%	i	-22.8%	i	-22.7%	i
O=C(Nc1ccc(F)c(F)c1)c1ccc(F)c(S(=O)(=O)N2CCC3(CC2)OCCO3)c1	0.1%	i	-84.9%	i	?	i
Cc1cccc(-n2c(N)cc(=O)nc2SCC(=O)Nc2ccc(F)cc2)c1C	7.8%	i	-6.4%	i	-34.4%[11.5 µM]	i
CCc1ccc(NC(=O)c2ccc(F)c(S(=O)(=O)N3CCc4ccccc4C3)c2)cc1	0.5%	i	-19.7%	i	25.1µM*	i
CCOc1ccccc1CNCc1cccn1-c1nnc(N2CCN(c3ccccc3)CC2)s1	-5.5%	i	-46.3%	i	25.1µM*	i
CCC(C(=O)Nc1c(C)cc(C)cc1C)n1c(=O)c(-c2ccccc2NC(C)=O)nc2ccccc21 (stereo unspecified)	1.4%	i	-7.4%	i	-9.5%	i
CC(=O)N1CCCc2cc(S(=O)(=O)N3CCC(C(=O)Nc4ccc(C)cc4Cl)CC3)ccc21	0.7%	i	-30.5%	i	?	i
Cc1ccc(NC(=O)CSc2nc(-c3ccco3)cc(C(F)(F)F)n2)cc1C	0.0%	i	-28.9%	i	?	i
COc1ccc(/C=C/c2nc(C#N)c(N3CCCCC3)o2)cc1OC	2.4%	28.2µM*	-12.3%	i	-18.1%	i
SMILES	GALK inhibitor	GALC G270D act	HTT-AS act	PTAP-TSG101 blk	HTT promoter inh	B2AR arrestin ag
COc1ccc(OC(=O)CSc2nnc(-c3ccc(F)cc3)o2)cc1	2.9%	i	-5.5%	i	2.8%	i
CCc1ccc(NC(=O)c2ccc(F)c(S(=O)(=O)N3CCC(C)CC3)c2)cc1	1.3%	i	-35.9%	i	4.47µM*	i
CCN(CC)S(=O)(=O)c1ccc2c(c1)c(=O)c(C(=O)N(C)Cc1ccccc1)cn2C	5.9%	25.1µM*	-2.7%	i	5.8%	i
CC(=O)N1CCCc2cc(S(=O)(=O)N3CCCC(C(=O)N4CCN(c5ccccc5)CC4)C3)ccc21 (stereo unspecified)	-6.7%	i	-24.3%	i	11.2µM*	i
Cc1ccc(-n2ncc3c(N4CCCCCC4)ncnc32)cc1Cl	-5.8%	i	-79.6%	i	0.355µM*	i
Cc1cc(-c2nc3ncccc3o2)ccc1NC(=O)COc1ccc(C(C)(C)C)cc1	3.1%	i	17.2%	i	9.8%	i
COc1ccc(CCNC(=O)c2nc(SCc3ccccc3F)ncc2Cl)cc1OC	5.3%	i	-48.5%	i	17.8µM*	i
COc1ccc(CCNc2ncnc3onc(C)c23)c(OC)c1	-2.3%	i	-84.1%	i	1.26µM*	i
CCc1ccc(NC(=O)c2ccc(F)c(S(=O)(=O)N3CCC4(CC3)OCCO4)c2)cc1	1.8%	i	-24.8%	i	15.8µM*	i
O=C(Nc1ccccc1C(F)(F)F)c1ccc(F)c(S(=O)(=O)N2CCc3ccccc3C2)c1	2.3%	i	-24.3%	i	?	i
CCOc1ccccc1CNC(=O)c1cccn1-c1nnc(N2CCCCC2)s1	-1.5%	i	-9.0%	i	-23.8%	i
Cc1ccc(S(=O)(=O)N2CCCC2C(=O)Nc2ccc(Br)cc2)cc1 (stereo unspecified)	3.7%	i	-50.4%	i	31.6µM*	i
COc1cccc(-c2nc(S(=O)(=O)c3ccccc3)c(N3CCC(C)CC3)o2)c1	0.0%	i	-9.6%	i	-18.8%	i
COc1ccc(NC(=O)c2sc3nc[nH]c(=O)c3c2C)cc1Cl	0.0%	i	?	i	32.6%	i
COc1cc(NS(=O)(=O)c2ccc3[nH]c4c(c3c2)CCCC4)cc(OC)c1OC	0.3%	i	-55.4%	i	?	i
